Screening results as filed in PubChem.
MITF act – activators of MITF-driven TRPM1 promoter reporter, primary screen, cell-based, SK-MEL-5, luciferase, single point; SK-MEL-5 TRPM1-promoter luciferase, 24 h; % of positive control, neutral wells = 0; activation, % at 12.5 µM; 0.75% of 300,000 active;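 active = mean activation of at least 80% with every replicate also reaching 80%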;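 also: 0% = neutral control wells and 100% = parthenolide positive control wells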
LGR2 inh – inhibitors of bursicon-induced LGR2 CRE-luciferase signal, primary screen, cell-based, HEK293, CRE-luciferase reporter, bursicon stimulation; AID 720647, 2013; Drosophila bursicon receptor LGR2 (rickets); bursicon-stimulated, 4 h; inhibition, % at 9.99 µM; 0.35% of 380,000 active;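 active = drop in luminescence signal, shown as inhibition above about 50% in the replicate tests, limit read from the data, passing the limit was not always enough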;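 also: agonist challenge used bursicon conditioned medium at about half maximal strength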
MITF TRPM1 inh – inhibitors of MITF-dependent TRPM1 promoter reporter, primary screen, cell-based, SK-MEL-5, single point, luciferase; SK-MEL-5 TRPM1 promoter luciferase, 24 h; 0.83% of 330,000 active; inhibition, % at 12.5 µM;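 active = mean inhibition across replicates of 60% or more, whatever share of single replicates reaches that level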
LMP1 NFkB inh – EBV LMP1-driven NF-kappaB luciferase reporter inhibitors, primary screen, cell-based, luminescence, single point; LMP1-induced NF-kappaB luciferase reporter cells; inhibition, % at 12.5 µM; 0.69% of 350,000 active; in the data active = inhibition above about 41%;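 also: 0% = neutral control wells and 100% = reference inhibitor control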
TROY signal inh – inhibitors of TROY-driven NF-kB signaling, primary screen, Q293 LMP1-TROYcd cells, NF-kB luciferase, uHTS; Q293 LMP1-TROYcd NF-kB luciferase reporter, 4 h; 0.98% of 360,000 active; inhibition, % at 10 µM;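 active = compounds whose plate-normalised and pattern-corrected inhibition of the luciferase reporter signal at the single screening dose is 50% or more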
TWEAK-Fn14 inh – inhibitors of TWEAK-Fn14 signaling, primary screen, luciferase reporter cells, uHTS | TWEAK-stimulated Fn14 reporter cells, luciferase luminescence, 8 h | inhibition, % at 10 µM | 2% of 360,000 active; in the data active = inhibition above about 50%
* hit, by the source's call; u = inconclusive; x = not tested or not shown. Sampled rows, rich in hits. Any-hit rate of the full collection: about 3%.

SMILES	MITF act	LGR2 inh	MITF TRPM1 inh	LMP1 NFkB inh	TROY signal inh	TWEAK-Fn14 inh
CC(=O)c1c(C)oc2c1C(=O)c1ccccc1C2=O	-78	-4	79*	4	28	24
COc1ccc(-c2ccc(CN3C(C)C(=O)N(Cc4cn(CCC5OCCO5)nn4)CCS3(=O)=O)cc2)cc1 (stereo unspecified)	x	7	x	-12	17	5
Cn1nc([N+](=O)[O-])nc1Sc1nnc(-c2ccccc2)o1	-11	21	12	3	-5	69*
COc1ccc2c3c(n(C)c2c1)[C@@H](CO)N(C(=O)C1CCCC1)CC31CCN(C(=O)c2ccncc2)CC1	x	17	x	x	x	x
C=C1C(=O)O[C@@]23[C@H]1CC[C@@H](C)[C@@H]2CC[C@@]1(C)O[C@@H]31	-86	x	85*	8	4	48
Cc1ccc(-c2cc3onc(-c4ccccc4)c3c(=O)n2C)cc1	-96	85*	97*	38	89*	102*
COc1ccc(NC2=Nc3ccccc3N3C2=Nc2c(c(C)nn2-c2ccc(C)cc2)C3c2cccnc2)cc1 (stereo unspecified)	-6	x	4	-31	9	-4
O=C(N/N=C/c1cccc(O)c1)c1ccc(NC(=O)C2CCCCC2)cc1	-16	-6	17	-3	-5	-18
COc1ccc(N=[N+]([O-])c2ccc(OC)cc2)cc1	17	72*	-21	-3	-6	62*
N=C(N)SCc1cn(-c2ccccc2)nc1-c1ccc(Br)cc1	-54	100*	59	-44	9	1
CCC[C@H](CN[C@@H](CNC)[C@H](C)CC)NCCc1cc(C(F)(F)F)cc(C(F)(F)F)c1	-102	63*	103*	-17	-7	-72
Fc1ccc(OCc2nc(-c3cccs3)no2)cc1	72	-75	-72	-31	-91	-30
CS(=O)(=O)N1[C@@H](C#N)[C@H](c2ccc(C#CC3CCCC3)cc2)[C@@H]1CO	x	0	x	x	x	x
CC(C)(C)NC(=S)Nc1ccc(Nc2ccccc2)cc1	x	x	-9	3	-61	56*
C[C@H](CO)N1C[C@H](C)[C@H](CN(C)S(=O)(=O)c2ccc(F)cc2)Oc2ccc(NC(=O)Nc3ccc(C(F)(F)F)cc3)cc2CC1=O	x	0	x	x	x	x
COc1ccc(NC(=O)Nc2cccc3c2O[C@H](CN(C)C(=O)Nc2ccc(OC)cc2)[C@H](C)CN([C@H](C)CO)C3=O)cc1	x	19	x	x	x	x
COc1ccc(Nc2cc3n(c(=O)n2)CCc2cc(OC)c(OC)cc2-3)cc1	41	-32	-42	12	16	-43
CC(=O)OCCNc1cc(N2CCN(C)CC2)c2noc3c2c1C(=O)c1ccccc1-3	x	11	x	-5	-16	-8
COc1ccc(C)c2sc(=NC(=O)c3ccc(C(C)=O)cc3)n(C)c12	u	-84	-76	-31	51*	40
CNC(=O)Nc1ccccc1C(=O)NCc1ccccc1	-3	x	3	7	-7	62*
O=C(CC1(O)C(=O)N(CCc2ccccc2)c2ccccc21)c1ccco1 (stereo unspecified)	-9	x	9	0	x	86*
O=C(/C=C/c1cccnc1)/C=C/c1cccnc1	-96	15	96*	-46	72*	101*
CCCOc1ccc(NC(=O)CC2C(=O)N(CC)C(=S)N2CCNC(C)=O)cc1 (stereo unspecified)	7	-8	-5	4	-5	17
O=C(NCCc1ccc(O)cc1)c1ccc(Cl)cc1	98*	x	-95	1	-56	-5
COc1ccc(N2C(=O)CC(Cc3ccccc3)C2=O)cc1 (stereo unspecified)	4	x	-7	-1	-11	-8
SMILES	MITF act	LGR2 inh	MITF TRPM1 inh	LMP1 NFkB inh	TROY signal inh	TWEAK-Fn14 inh
O=C(Nc1ccncc1)C1COc2ccccc2O1 (stereo unspecified)	11	x	-16	-5	-3	0
CCC(=O)Nc1ccc2c(c1)C(=O)N(C)[C@H]1CC[C@@H](CC(=O)NCc3ccccc3Cl)O[C@H]1CO2	x	10	x	x	x	x
COc1ccc(CNC(=O)c2ccc3ccccc3n2)cc1OC	-19	3	20	9	7	54*
Cc1ccnc(NC(=O)COc2ccc3c(c2)CCC3)c1	42	15	-43	-19	40	79*
CC(=O)N(C)C[C@H]1Oc2cc(-c3cccnc3)ccc2S(=O)(=O)N([C@@H](C)CO)C[C@H]1C	x	-14	x	x	x	x
CC[n+]1c(/C=C/c2ccc(OC)c(OC)c2)ccc2ccccc21	x	-19	-74	-48	31	-15
CCOC(=O)c1ccc(NC(=O)COc2ccc(CNCCO)cc2OCC)cc1	5	-10	-5	-7	16	40
COc1ccc(/C=C2\SC(=S)N(CCCC(=O)Nc3cc(C)on3)C2=O)cc1OC	-4	1	2	3	9	25
Clc1ccc(-c2nnc(NC3=NCCCCC3)o2)cc1	-5	x	12	46*	66*	93*
CCN1CCN(c2c(C=O)c(Cl)nc3ccc(OC)cc23)CC1	17	7	-17	6	26	56*
CCn1c(=O)c([N+](=O)[O-])c(Cl)c2ccccc21	-93	x	94*	-4	14	21
COc1ccc(C)cc1NC(=O)Nc1ccc2c(c1)CCC2	5	-24	-10	-6	-28	-31
CC(C)(C)C1CCC(CN2C(Nc3ccccc3)=NC[C@@H]2Cc2ccccc2)CC1 (stereo partly specified)	-95	10	95*	-12	18	-28
C/C(=N\Nc1ncnc2sc(C)c(C)c12)c1ccccn1	-67	-3	67*	84*	23	73*
O=C(NC1CCCCC1)N1CCN(c2ccc(Cl)cc2)CC1	-1	-1	-3	8	6	-11
CCCC#Cc1cnc2c(c1)C(=O)N([C@H](C)CO)C[C@H](C)[C@H](CN(C)C(=O)c1cccc(F)c1)O2	x	-9	x	x	x	x
CCN(CC)C(=O)C1CCCN(c2ncnc3c2cnn3-c2ccc(Cl)cc2)C1 (stereo unspecified)	-60	7	60	40	63*	71*
